In PubChem BioAssay AID651725 (National Center for Advancing Translational Sciences (NCATS), 2012):
Out of some 360,000 compounds screened, about 2,000 (0.56%) were called active. Roughly 2% stayed inconclusive and do not appear here. Shown is part of a subset that was picked to be rich in actives. Unmarked numbers belong to inactive results. No stated cut-off is given here; in the data, active means activity change below about -65%; inconclusive means mostly about -30% to -63%; inactive means weaker than that.

Molecular target: Homeobox protein SIX1 (Homo sapiens) + Protein phosphatase EYA2 (Homo sapiens) (UniProt Q15475+O00167)
Sequence (O00167 whole entry, looked up): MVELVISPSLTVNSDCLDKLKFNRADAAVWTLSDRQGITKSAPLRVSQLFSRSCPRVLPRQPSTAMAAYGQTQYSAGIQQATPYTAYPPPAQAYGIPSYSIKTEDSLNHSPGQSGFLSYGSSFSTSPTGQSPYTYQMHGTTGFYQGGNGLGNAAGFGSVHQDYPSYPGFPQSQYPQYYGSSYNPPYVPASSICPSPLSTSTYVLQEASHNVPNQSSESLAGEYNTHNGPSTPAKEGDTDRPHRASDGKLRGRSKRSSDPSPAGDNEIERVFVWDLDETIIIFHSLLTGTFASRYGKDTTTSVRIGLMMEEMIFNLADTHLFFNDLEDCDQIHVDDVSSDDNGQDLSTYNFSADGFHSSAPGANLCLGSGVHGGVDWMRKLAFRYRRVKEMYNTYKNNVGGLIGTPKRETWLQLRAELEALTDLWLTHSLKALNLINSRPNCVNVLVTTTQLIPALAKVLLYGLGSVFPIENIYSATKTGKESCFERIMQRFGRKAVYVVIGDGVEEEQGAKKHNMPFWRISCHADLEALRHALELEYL
Sequence (Q15475 whole entry, looked up): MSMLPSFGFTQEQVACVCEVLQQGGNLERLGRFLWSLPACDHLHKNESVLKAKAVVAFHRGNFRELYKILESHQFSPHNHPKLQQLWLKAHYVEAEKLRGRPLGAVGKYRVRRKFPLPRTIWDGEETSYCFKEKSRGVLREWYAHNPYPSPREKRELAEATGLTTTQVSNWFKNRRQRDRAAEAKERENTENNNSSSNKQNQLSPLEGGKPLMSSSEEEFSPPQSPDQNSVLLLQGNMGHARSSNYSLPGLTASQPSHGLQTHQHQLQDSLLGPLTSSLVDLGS
Test: qHTS Assay for Inhibitors of the Six1/Eya2 Interaction
Settings: AlphaScreen GST-Six1/His-Eya2 binding, biochemical; stronger effect = lower value
How it was run: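 GST-Six1 + His-Eya2 (5X stock: 250/500 nM); Tris pH 8.0, 300 mM NaCl, 0.05% BSA, 0.02% Tween 20; GSH donor/Ni acceptor beads; 1 h 37 °C dark; AlphaScreen readout.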
On the % scale 0 is the no-effect control and ±100 the full control effect.

Compound	activity change
Cc1ccc(CNC(=O)C2CCN(S(=O)(=O)c3ccc4nc5c(c(C(=O)O)c4c3)CC(C)CC5)CC2)cc1 (centres undefined)	-65.1% (active)
Cc1ccc(S(=O)(=O)N[C@H](CO)C(C)C)cc1	4.31%
Cc1ccc(CNC(=O)CCCNC(=O)c2ccc(Cl)cc2)n1C	-7.14%
CCOC(=O)[C@]12CCC=C1N(Cc1ccco1)C(=O)[C@H](CC(=O)N1CCSCC1)C2	13%
CC(C)OC(=O)CC(=O)CC(O)c1cccc([N+](=O)[O-])c1 (centres undefined)	-3.63%
CCC(NC(=O)c1ccccc1NC(=O)c1ccccc1)C(=O)NNC(=O)CSc1nc2ccccc2o1 (centres undefined)	-24.4%
O=C(Oc1cccc(C(=S)N2CCOCC2)c1)c1cccc(Cl)c1	-18.4%
O=C1NC[C@H](CCCCN2C[C@H](Cc3ccccc3)N(Cc3ccccc3)C(=O)C2=O)N(CCc2ccc(O)cc2)C1=O	-1.72%
C=CCOCCN(C)C1=NS(=O)(=O)c2ccccc21	-3.42%
CCCCCNC(=O)C(c1ccc(OC)cc1)n1c(=O)c(-c2ccccc2)nc2ccccc21 (centres undefined)	5.06%
CC1(C(=O)NCc2ccccc2)CSCC(=O)N1CCCn1ccnc1 (centres undefined)	-4.73%
CCN(CC(=O)NC1CCS(=O)(=O)C1)c1nc(-c2cccnc2)nc2ccccc12 (centres undefined)	5.63%
O=C1COc2ccc(S(=O)(=O)NCCc3ccc(Cl)cc3)cc2N1	6.96%
C[C@H]1COc2cc(N3CCSCC3)ccc2S(=O)(=O)N1	3.55%
COC(=O)[C@]12CCCCC=C1N(Cc1ccco1)C(=O)[C@H](CC(=O)NCCCCc1ccccc1)C2	-13.7%
O=C1c2ccccc2C(=O)N1CCCc1nc(-c2ccccc2)no1	1.31%
COC(=O)[C@@]12C[C@@H](CC(=O)NCCCCc3ccccc3)C(=O)N(CCc3ccc(OC)c(OC)c3)C1=CCC(C)(C)C2	-8.99%
Cc1c(NC(=O)CSc2nnc(-c3cccnc3)n2N)c(=O)n(-c2ccccc2)n1C	10.2%
O=C(CSc1nc2ccccc2o1)N/N=C/c1ccccc1C(=O)O	-67.9% (active)
O=c1nc2s/c(=C\c3ccco3)c(=O)n2nc1Cc1ccccc1	-82.8% (active)
COc1cccc(-n2c(SCC(=O)NC3CCCCC3)nc3n[nH]c(C)c3c2=N)c1	-66.7% (active)
Cc1cccc(C)c1NC(=O)C(c1cccc2ccccc12)n1c(=O)c(-c2ccco2)nc2ccccc21 (centres undefined)	-22.2%
CC(C)N1C(=O)c2ccccc2NC(=O)C1C(=O)NCc1cccs1 (centres undefined)	0%

Compound	activity change
CC(C)C[C@H]1CNC(=O)C(=O)N1C[C@@H]1CCCN1C[C@H](Cc1ccccc1)N1C[C@H](CC(C)C)N(CC2CCCCCC2)C(=O)C1=O	-1.64%
COc1ccccc1C(=O)NCC(=O)OCC(=O)NNC(=O)c1ccc(Br)cc1	-6.57%
CC1(C(=O)Nc2ccc3c(c2)OCCO3)CSCC(=O)N1CCOc1ccccc1 (centres undefined)	-5.39%
Cc1nc(N)sc1N=Nc1c(C)n(C)n(-c2ccccc2)c1=O	-66.7% (active)
CCN(CC(=O)Nc1ccc(NC(C)=O)cc1)C(=O)C1CC(=O)N(c2ccc3c(c2)OCCO3)C1 (centres undefined)	-0.253%
CCCNC(=O)c1cc(C2CCCCN2S(=O)(=O)c2cn(C)cn2)on1 (centres undefined)	0.952%
Cc1ccc(NC(=O)c2nc[nH]c2C(=O)N[C@@H](CCCCNC(=O)OC(C)(C)C)C(=O)OC(C)(C)C)cc1	-3.47%
CCOc1ccc(CN2CCN(Cc3ccon3)CC2CCO)cc1 (centres undefined)	5.89%
Cc1cc(F)ccc1S(=O)(=O)N1CCCOC1CNC(=O)C(=O)NCCC1=CCCCC1 (centres undefined)	6.61%
CC(=O)N1CCCc2cc(S(=O)(=O)N3CCCC(C(=O)N4CCN(c5cccc(Cl)c5)CC4)C3)ccc21 (centres undefined)	-12.9%
COC(=O)[C@]12CCCCC=C1N(Cc1ccc(Cl)cc1Cl)C(=O)[C@H](CC(=O)NCc1cccc3ccccc13)C2	-10.1%
O=C(C(=O)N1CCN(c2ccccc2)CC1)c1ccc2c(c1)OCO2	9.9%
COc1ccc(NC(=O)C(c2ccncc2)n2c(=O)c(-c3cc4ccccc4[nH]3)nc3ccccc32)cc1 (centres undefined)	18.4%
NCCCCCC(=O)N/N=C/c1ccc2nccnc2c1	4.58%
COC(=O)c1scc(S(=O)(=O)C(C)(C)C)c1-n1cccc1	5.88%
COc1cc(N2C(=O)CSC2=S)cc(OC)c1OC	-9.23%
COc1ccc(CC(N)c2csc(NC(=O)Cc3ccccc3)n2)cc1 (centres undefined)	-12.1%
CCOC(=O)[C@]12CCC=C1N(CCC1=CCCCC1)C(=O)[C@H](CC(=O)NCc1ccc(C)o1)C2	-7.25%
O=C1Nc2ccccc2-n2nnnc2C1N1CCN(c2cccc(C(F)(F)F)n2)CC1 (centres undefined)	0.68%
FC(F)(F)c1cccc(-c2nc3ccccc3n2C(c2ccccc2)c2nc3ccccc3[nH]2)c1 (centres undefined)	-13.3%
Cc1nnc(N/N=C/c2ccccn2)[nH]c1=O	-72.8% (active)
CCN(CC)CCOc1ccc2c(c1)C(=NNC(=O)c1ccccn1)c1cc(OCCN(CC)CC)ccc1-2	-74.3% (active)
COc1ccccc1Cc1c(-c2ccc(Cl)cc2)nc2c3ccccc3ccn12	9.04%

Compound	activity change
COC(=O)C1=CN(c2c(C)cc(C)cc2C)C(N)=C(C#N)C1c1cccc(F)c1 (centres undefined)	-17.6%
CCCCCNC(=O)C1C(=O)Nc2ccccc2C(=O)N1C(C)(C)C (centres undefined)	1.59%
Cc1nn(Cc2ccccc2Cl)c(C)c1NC(=O)Cn1nc([N+](=O)[O-])c(Cl)c1C	-0.78%
COc1cccc(/C=N/NC(=O)c2[nH]nc3c2CCc2ccccc2-3)c1O	-65.7% (active)
CCOC(=O)N1CCN(C(c2ccnc3ccccc23)c2nnnn2-c2c(C)cccc2C)CC1 (centres undefined)	18.3%
Cc1c(NC(=O)CSc2cccc3cccnc23)c(=O)n(-c2ccccc2)n1C	-90.9% (active)
Cn1c(=O)c2c(nc(N/N=C/c3cccs3)n2Cc2ccc(Br)cc2)n(C)c1=O	29.6%
Cc1cccn2c(=O)c3cc(C(=O)NCCN4CCOCC4)c(=N)n(Cc4cccnc4)c3nc12	-20.8%
Cc1cc(Br)cn2c(Cc3ccccc3C(F)(F)F)c(C3CCCCC3)nc12	11.6%
CC(=O)N1Cc2cc(C(=O)NCc3cccc(F)c3)nc(-c3cccc(C4=CCCC4)c3)c2[C@H]1CCO	-15.8%
COc1ccc(C(=O)/C=C/Nc2ccccn2)cc1	3.99%
Clc1ccc(-c2nc3ccccn3c2CN2CCSCC2)cc1	-7.53%
COC(=O)c1ccc(Nc2ncnc3sccc23)cc1	-1.71%
NC(=S)NN=Cc1ccc(OC(=O)COc2cc(Cl)c(Cl)cc2Cl)cn1	-93.5% (active)
O=C(NCCc1ccccc1)/C(=C\c1ccc([N+](=O)[O-])cc1)NC(=O)c1ccccc1	2.96%
Cc1ccc(-c2c(N)nc3ncccn23)cc1	-9.22%
Cc1cc(C)c(S(=O)(=O)N(C)CC(=O)NCC2CCCO2)c(C)c1 (centres undefined)	3.65%
O=C1NC[C@H](CCCCN2CCN(CCc3ccccc3)C(=O)C2=O)N(CC2CCCCC2)C1=O	-4.53%
NN=C(NN=Cc1ccccc1)c1ccccc1	15.8%
CCOc1ccc(-n2c(O)c(/C=N/Nc3nnc(C)c(=O)[nH]3)c3ccccc3c2=O)cc1	-93.7% (active)
Nc1ccc2nc3c(=O)[nH]c(=S)[nH]c3nc2c1	-79.3% (active)
COc1ccc(Cc2nnc(N/N=C/c3ccccc3O)[nH]c2=O)cc1OC	-85.7% (active)
Cc1ccc(S(=O)(=O)N2[C@@H](Cc3ccccc3)CO[C@H]2CC(=O)OCc2ccccc2)cc1	-3.63%

Compound	activity change
CC(C)(C)C(=O)c1c(N)[nH]c(C(=O)c2ccccc2)c1-c1ccc(F)cc1	-8.67%
Cc1cc(C)nc(N/N=C/c2c(CO)cnc(C)c2O)n1	-75.1% (active)
COc1cccc(CN(C)C(=O)CC[C@H]2O[C@@H](n3cnc4c(NC(=O)c5ccccc5)ncnc43)[C@H](O)[C@@H]2O)c1	-3.33%
N#Cc1ccc(OCC(=O)Nc2nc(-c3ccccn3)cs2)cc1	-90% (active)
C/C(=N\Nc1ccc(Cl)nn1)c1ccccc1O	-71.4% (active)
Cc1cc([N+](=O)[O-])c(=O)[nH]c1C	4.44%
COc1ccc(NC(=O)C/C(C)=N/NC(=O)c2cnccn2)cc1Cl	-8.49%
Cc1c(C=O)n(C)n(-c2ccccc2)c1=O	15.7%
COc1ccc(Cc2nnc(SC)[nH]c2=O)cc1	0.132%
O=C(NCCOc1ccccc1)c1ccccc1F	6.38%
Cc1ccc(S(=O)(=O)C2C(=O)NC3(C)CC2c2ccccc2O3)cc1 (centres undefined)	6.28%
CCOc1cc(N2CCOCC2)c(OCC)cc1NC(=O)COc1cccc2cccnc12	-66.8% (active)
CCC(C)CN1C(=O)CSCC1(C)C(=O)NCc1ccccc1 (centres undefined)	7.26%
COC(=O)[C@]12CCCCC=C1N(CCC1=CCCCC1)C(=O)[C@H](CC(=O)N1CCSCC1)C2	-5.23%
CC1CCN(S(=O)(=O)c2nnc(NC(=O)COc3ccccc3F)s2)CC1	3.54%
CCOc1ccc(N2C(=O)CSC2=NC#N)cc1	2.91%
CO[C@@H]1CN(C)C(=O)c2cc(NC(=O)C3CC3)ccc2OC[C@H](C)N(C(=O)CN2CCOCC2)C[C@@H]1C	-0.378%
CN(C)C=NC(=O)c1cccn1-c1ncc(C(F)(F)F)cc1Cl	7.6%
Cc1c(NC(=O)CSc2nnnn2-c2ccc(C(=O)O)cc2)c(=O)n(-c2ccccc2)n1C	5.09%
COc1cccc(-c2ccc3c(c2)S(=O)(=O)c2cccc(C(=O)O)c2C3=O)c1OC	-5.18%
